From PubChem BioAssay (EPA / NIEHS)
The source made the active and inactive calls. How the source made its calls: active means hit-call score of the fitted dose curve at least 0.9, where 1 is the maximum; inactive means score below 0.9.

Experiments:
Details in all cases: mRNA level, 48 h; actives raise or lower the signal
[1] = read-out: CYP3A5 (gene 1577); assay: LTEA_HepaRG_CYP3A5: Life Technologies and Expression Analysis (LTEA) Assay for CYP3A5 using HepaRG (AID 2283493)
How it was run: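 mRNA induction or loss of CYP3A5 assessed in HepaRG after 48 h dosing, 100 uM top concentration, duplicate wells; TaqMan qRT-PCR with ACTB, GAPDH, POLR2A normalization; 0.5% DMSO as negative control.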

[2] = read-out: Fatty Acid-Binding Protein 1 (FABP1), FABP1 (gene 2168); assay: LTEA_HepaRG_FABP1: Life Technologies and Expression Analysis (LTEA) Assay for Fatty Acid-Binding Protein 1 (FABP1) using HepaRG (AID 2283494)
How it was run: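 Differentiated human HepaRG cells were exposed in duplicate for 48 h in serum-free induction medium to 8-point half-log concentration series topping at 100 uM in 0.5% DMSO. FABP1 mRNA measured by TaqMan qRT-PCR, normalized to ACTB/GAPDH/POLR2A; bidirectional fit versus DMSO.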

[3] = read-out: Glutathione S-Transferase (GSTA2), GSTA2 (gene 2939); assay: LTEA_HepaRG_GSTA2: Life Technologies and Expression Analysis (LTEA) Assay for Glutathione S-Transferase (GSTA2) using HepaRG (AID 2283497)
How it was run: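 Human HepaRG cells, plated 48 h, then exposed in serum-free induction medium for 48 h to eight half-log concentrations up to 100 uM in 0.5% DMSO, duplicate. GSTA2 mRNA by qRT-PCR, normalized to ACTB/GAPDH/POLR2A; bidirectional fit versus DMSO.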

[4] = read-out: Glutamate-cysteine ligase catalytic (GCLC), GCLC (gene 2729); assay: LTEA_HepaRG_GCLC: Life Technologies and Expression Analysis (LTEA) Assay for Glutamate-cysteine ligase catalytic (GCLC) using HepaRG (AID 2283498)
How it was run: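 Differentiated human HepaRG cells, plated 48 h then switched to serum-free induction medium, were exposed in duplicate for 48 h to 8 half-log concentrations topping at 100 uM in 0.5% DMSO. GCLC mRNA was quantified by qRT-PCR against ACTB, GAPDH and POLR2A.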

[5] = read-out: growth arrest and DNA damage 45 (GADD45G), GADD45G (gene 10912); assay: LTEA_HepaRG_GADD45G: Life Technologies and Expression Analysis (LTEA) Assay for growth arrest and DNA damage 45 (GADD45G) using HepaRG (AID 2283499)
How it was run: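 Gain or loss of GADD45G mRNA, quantified by TaqMan qRT-PCR against three housekeeping genes, is fitted in both directions relative to 0.5% DMSO. Human HepaRG cultures receive test chemical for 48 h at up to 100 uM.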

[6] = read-out: Glutamate-cysteine ligase regulatory (GCLM), GCLM (gene 2730); assay: LTEA_HepaRG_GCLM: Life Technologies and Expression Analysis (LTEA) Assay for Glutamate-cysteine ligase regulatory (GCLM) using HepaRG (AID 2283500)
How it was run: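 Human liver HepaRG cultures receive test chemicals for 48 hours at up to 100 uM in 0.5% DMSO. GCLM expression is measured by qRT-PCR and analysed for increases or decreases against vehicle.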

[7] = read-out: Glutathione S-transferase M3 (GSTM3), GSTM3 (gene 2947); assay: LTEA_HepaRG_GSTM3: Life Technologies and Expression Analysis (LTEA) Assay for Glutathione S-transferase M3 (GSTM3) using HepaRG (AID 2283501)
How it was run: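 HepaRG, plated 48 h, then serum-free induction medium; test chemical 48 h, duplicate; 100 uM top, half-log x8, 0.5% DMSO. Read-out: GSTM3 mRNA (TaqMan qRT-PCR, Fluidigm array). Bidirectional fit vs DMSO.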

[8] = read-out: Heat shock 70 kDa protein 1 (HSPA1A), gene 3303; assay: LTEA_HepaRG_HSPA1A: Life Technologies and Expression Analysis (LTEA) Assay for Heat shock 70 kDa protein 1 (HSPA1A) using HepaRG (AID 2283502)
How it was run: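 HSPA1A induction in human HepaRG liver cells is measured after 48 h of chemical treatment (100 uM maximum, 0.5% DMSO vehicle). Expression comes from qRT-PCR normalized to endogenous controls.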

[9] = read-out: Hypoxia-inducible factor 1-alpha (Homo sapiens) (UniProt Q16665); assay: LTEA_HepaRG_HIF1A: Life Technologies and Expression Analysis (LTEA) Assay for Hypoxia-inducible factor 1 (HIF1A) Trancription factor using HepaRG (AID 2283503)
How it was run: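 HepaRG, 48 h exposure, 8-pt half-log series from 100 uM, 0.5% DMSO vehicle, duplicates. Readout: HIF1A transcript by qRT-PCR (Fluidigm array), housekeeping-normalised. Bidirectional curve fit vs DMSO baseline.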

[10] = read-out: 3-Hydroxy-3-Methylglutaryl-CoA Synthase 2 (HMGCS2), HMGCS2 (gene 3158); assay: LTEA_HepaRG_HMGCS2: Life Technologies and Expression Analysis (LTEA) Assay for 3-Hydroxy-3-Methylglutaryl-CoA Synthase 2 (HMGCS2) using HepaRG (AID 2283504)
How it was run: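 HepaRG, plated 48 h then switched to serum-free induction media; cmpd 8-pt, max 100 uM, 1/2-log, 0.5% DMSO, n=2, 48 h. HMGCS2 mRNA by Fluidigm TaqMan qRT-PCR, ACTB/GAPDH/POLR2A norm; bidirectional fit vs DMSO.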

[11] = read-out: HGF (gene 3082); assay: LTEA_HepaRG_HGF: Life Technologies and Expression Analysis (LTEA) Assay for Hepatocyte Growth Facto (HGF) using HepaRG (AID 2283505)
How it was run: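 Read-out is HGF transcript level by qRT-PCR, normalized to three housekeeping genes, fitted bidirectionally against 0.5% DMSO vehicle. Human HepaRG cells received test chemicals for 48 h at up to 100 uM.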

[12] = read-out: Insulin Like Growth Factor 1 (IGF1), IGF1 (gene 3479); assay: LTEA_HepaRG_IGF1: Life Technologies and Expression Analysis (LTEA) Assay for Insulin Like Growth Factor 1 (IGF1) using HepaRG (AID 2283506)
How it was run: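 Using human HepaRG liver cells, IGF1 transcript induction or suppression is measured 48 h after dosing across eight concentrations capped at 100 uM. Values derive from bidirectional concentration-response fitting with DMSO as baseline.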

[13] = read-out: Intercellular Adhesion Molecule 1 (ICAM1), ICAM1 (gene 3383); assay: LTEA_HepaRG_ICAM1: Life Technologies and Expression Analysis (LTEA) Assay for Intercellular Adhesion Molecule 1 (ICAM1) using HepaRG (AID 2283507)
How it was run: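 Readout is qRT-PCR mRNA level, normalized to three housekeeping genes and fitted bidirectionally against 0.5% DMSO vehicle. Human HepaRG cultures received compound for 48 h, top concentration 100 uM with half-log dilutions.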

[14] = read-out: Insulin-like growth factor-binding protein 1 (IGFBP1), IGFBP1 (gene 3484); assay: LTEA_HepaRG_IGFBP1: Life Technologies and Expression Analysis (LTEA) Assay for Insulin-like growth factor-binding protein 1 (IGFBP1) using HepaRG (AID 2283508)
How it was run: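 Thawed HepaRG cells are plated for 48 h, switched to serum-free induction medium, then dosed in duplicate for another 48 h (100 uM top, half-log steps). Lysates in RLT go to qRT-PCR, and gain or loss of signal is fitted relative to vehicle.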

[15] = read-out: Interleukin 6 (IL6), IL6 (gene 3569); assay: LTEA_HepaRG_IL6: Life Technologies and Expression Analysis (LTEA) Assay for Interleukin 6 (IL6) using HepaRG (AID 2283509)
How it was run: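 Differentiated human HepaRG cells, plated 48 h then switched to serum-free induction medium, were exposed in duplicate for 48 h to eight half-log concentrations up to 100 uM in 0.5% DMSO. IL6 mRNA measured by qRT-PCR, normalized to ACTB/GAPDH/POLR2A.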

[16] = read-out: Interleukin 6 Receptor (IL6R), IL6R (gene 3570); assay: LTEA_HepaRG_IL6R: Life Technologies and Expression Analysis (LTEA) Assay for Interleukin 6 Receptor (IL6R) using HepaRG (AID 2283510)
How it was run: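 Concentration-response in human liver HepaRG cells: eight concentrations from 100 uM downward by half-logs, 48 h exposure, 0.5% DMSO vehicle. IL6R mRNA change measured by qRT-PCR and fitted in both directions relative to vehicle.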

[17] = read-out: Potassium channel subfamily K member 1 (KCNK1), KCNK1 (gene 3775); assay: LTEA_HepaRG_KCNK1: Life Technologies and Expression Analysis (LTEA) Assay for Potassium channel subfamily K member 1 (KCNK1) using HepaRG (AID 2283511)
How it was run: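 Differentiated human HepaRG cells in serum-free induction medium were exposed in duplicate for 48 h to 8 half-log concentrations up to 100 uM in 0.5% DMSO. KCNK1 mRNA was measured by TaqMan qRT-PCR, normalized to ACTB, GAPDH and POLR2A, and fitted bidirectionally versus DMSO.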

[18] = read-out: Keratin 19 (KRT19), KRT19 (gene 3880); assay: LTEA_HepaRG_KRT19: Life Technologies and Expression Analysis (LTEA) Assay for Keratin 19 (KRT19) using HepaRG (AID 2283512)
How it was run: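 KRT19 transcript levels, measured by Fluidigm qRT-PCR against three housekeeping genes, are fitted for gain or loss of signal relative to DMSO. Human HepaRG cells receive test chemicals (top 100 uM, half-log steps, 0.5% DMSO) for 48 hours.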

[19] = read-out: JUN Transcription Factor, JUN (gene 3725); assay: LTEA_HepaRG_JUN: Life Technologies and Expression Analysis (LTEA) Assay for JUN Transcription Factor using HepaRG (AID 2283513)
How it was run: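 Human HepaRG liver cells receive test chemicals in 0.5% DMSO for 48 h across an eight-point range topping at 100 uM. Expression changes in JUN are scored in both directions against the DMSO vehicle.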

Measured: outcome

Chain of Hypoxia-inducible factor 1-alpha (Homo sapiens) (Q16665 whole entry, looked up): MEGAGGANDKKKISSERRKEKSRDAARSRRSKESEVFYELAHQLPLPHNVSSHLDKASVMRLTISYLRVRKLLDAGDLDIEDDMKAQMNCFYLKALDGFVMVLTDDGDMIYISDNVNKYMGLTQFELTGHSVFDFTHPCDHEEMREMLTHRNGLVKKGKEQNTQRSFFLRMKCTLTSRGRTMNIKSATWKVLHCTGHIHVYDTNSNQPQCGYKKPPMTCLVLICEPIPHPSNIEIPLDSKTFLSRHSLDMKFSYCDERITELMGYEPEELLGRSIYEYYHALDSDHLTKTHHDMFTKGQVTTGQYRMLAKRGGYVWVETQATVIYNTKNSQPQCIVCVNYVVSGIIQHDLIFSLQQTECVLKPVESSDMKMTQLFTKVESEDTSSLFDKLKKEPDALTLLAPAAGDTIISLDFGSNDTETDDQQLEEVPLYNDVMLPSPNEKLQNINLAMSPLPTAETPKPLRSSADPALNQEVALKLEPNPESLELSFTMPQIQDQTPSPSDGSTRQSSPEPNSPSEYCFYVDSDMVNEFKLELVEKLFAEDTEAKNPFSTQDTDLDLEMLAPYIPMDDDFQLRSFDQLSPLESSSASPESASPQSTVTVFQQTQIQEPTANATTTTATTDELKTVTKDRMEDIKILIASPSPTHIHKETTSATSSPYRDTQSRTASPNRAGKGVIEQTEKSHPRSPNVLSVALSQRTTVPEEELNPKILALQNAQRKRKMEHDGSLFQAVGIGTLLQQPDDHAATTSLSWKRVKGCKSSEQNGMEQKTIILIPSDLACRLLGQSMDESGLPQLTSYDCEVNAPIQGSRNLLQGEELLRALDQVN

c1cc[n+]2c(c1)-c1cccc[n+]1CC2
inactive: [1] | [2] | [3] | [4] | [5] | [6] | [7] | [8] | [9] | [10] | [11] | [12] | [13] | [14] | [15] | [16] | [17] | [18] | [19]
